# Assay results from PubChem BioAssay AID602405 (Broad Institute, 2012).
# About 350 (0.097%) of roughly 360,000 compounds were called active. The sample as a whole holds a higher share of actives than the screen did. Values without a mark were called inactive. Cut-off read from the data, not from the text of the source: active = inhibition above about 16% (passing the limit was not always enough); inconclusive = no clear call, values can overlap the other calls; inactive = below that.
# Test system: UDP-N-acetylbacillosamine N-acetyltransferase PglD (Campylobacter jejuni)
# Assay: blockers of PglD enzyme activity – biochemical, DTNB colorimetric, single point, primary screen (AID 602405)
# Conditions: purified PglD enzyme, DTNB colorimetric CoA detection; at 12.5 µM; hits give high values
row,SMILES,inhibition
1,Cc1ccc(S(=O)(=O)N2CCC(C(=O)N3CCCCCCC3)CC2)cc1,-2.53%
2,COc1ccc(NC(=O)Nc2cccc3c2O[C@H](CN(C)S(=O)(=O)c2ccc(F)cc2)[C@H](C)CN([C@H](C)CO)C3=O)cc1,2.54%
3,O=C(c1cccc(Cl)c1)N1CCN(Cc2ccccc2)CC1,-4.44%
4,COCC(=O)Nc1ccc2c(c1)OC[C@H](C)N(C)C[C@@H](C)[C@@H](OC)CN(C)C2=O,-0.767%
5,O=C(NCCS(=O)(=O)NCc1ccc(Cl)cc1)c1ccccc1,0.839%
6,Cc1noc(C)c1NC(=O)N(C)C[C@H]1OCCCC[C@H](C)Oc2ccc(NC(=O)Nc3ccc4c(c3)OCO4)cc2C(=O)N([C@H](C)CO)C[C@@H]1C,3.46%
7,O=C(Nc1ccccc1)N[C@@H]1CC[C@H](CCn2cc(C3(O)CCCC3)nn2)O[C@@H]1CO,2.19%
8,Cc1noc(C)c1S(=O)(=O)N(C)C[C@@H]1Oc2ccc(NC(=O)C3CC3)cc2CC(=O)N([C@@H](C)CO)C[C@@H]1C,-3.27%
9,O=C(c1ccc(F)cc1)N1CCCCN2[C@@H](CO)[C@H](c3ccc(-c4ccccc4)cc3)[C@@H]2C1,1.69%
10,C[C@H]1CN([C@@H](C)CO)C(=O)c2cccc(NC(=O)Nc3ccccc3)c2O[C@H]1CN(C)S(=O)(=O)c1ccc(Cl)cc1,1.05%
11,COc1cccc(CNC(=O)C[C@@H]2C=C[C@@H](NC(=O)C3CCC3)[C@@H](CO)O2)c1,-2.99%
12,CC(C)C#Cc1ccc([C@@H]2[C@@H](CO)N3CCCCN(C(=O)c4ccc5c(c4)OCO5)C[C@H]23)cc1,-1.45%
13,C=CCOC(=O)C1=C(C)NC(C)=C(C(=O)OCC=C)C1c1cccs1,-1.12%
14,CO[C@H]1CN(C)C(=O)c2ccc(NC(=O)C3CC3)cc2OC[C@@H](C)N(C)C[C@H]1C,4.48%
15,COc1ccc(NC(=O)Nc2cccc3c2O[C@H](CN(C)C(=O)Nc2cccc4ccccc24)[C@H](C)CN([C@H](C)CO)C3=O)cc1,2.27%
16,COc1cccc(NC(=O)N(C)C[C@H]2Oc3ncc(C4=CCCCC4)cc3C(=O)N([C@H](C)CO)C[C@H]2C)c1,10.3%
17,Cc1ccc(S(=O)(=O)Nc2ccc3c(c2)C(=O)N([C@H](C)CO)C[C@H](C)[C@@H](CN(C)C(=O)NC(C)C)OCCCC[C@@H](C)O3)cc1,-2.85%
18,CCOc1ccc(NC(=O)CCNC(=O)c2ccc(Br)cc2)cc1,1.93%
19,CN1CCN(C(=O)C[C@@H]2C=C[C@@H](NS(=O)(=O)c3cccc(F)c3)[C@@H](CO)O2)CC1,-7.9%
20,CN1C(=O)c2cc(NC(=O)c3cccc(F)c3)ccc2OC[C@@H]2O[C@H](CC(=O)N3CCc4ccccc4C3)CC[C@@H]21,-1.96%
21,CCCNC(=O)C[C@@H]1C[C@@H]2c3cc(N(C)C)ccc3O[C@@H]2[C@H](CO)O1,-5.6%
22,C[C@@H]1CN([C@@H](C)CO)C(=O)c2cc(NC(=O)CCCN(C)C)ccc2O[C@@H](C)CCCCO[C@H]1CN(C)Cc1ccc2c(c1)OCO2,-1.38%

row,SMILES,inhibition
1,CCCC(=O)Nc1ccc2c(c1)C(=O)N(C)[C@H]1CC[C@@H](CC(=O)NCc3cccc(F)c3)O[C@H]1CO2,0.49%
2,COc1ccc(NC(=O)N(C)C[C@H]2OCCCC[C@@H](C)Oc3ccc(NC(=O)NC4CCCCC4)cc3C(=O)N([C@@H](C)CO)C[C@H]2C)cc1,4.17%
3,Cc1ccc(S(=O)(=O)NCC[C@H]2CC[C@H](NC(=O)c3ccccn3)[C@@H](CO)O2)cc1,1.02%
4,CN1c2ccc(-c3ccccc3F)cc2[C@H]2[C@H](CCN2C(=O)Nc2cc(F)ccc2F)[C@H]1CO,-0.933%
5,O=C(NC[C@@H]1[C@H](c2ccccc2)[C@H](CO)N1CC1CCCC1)c1cccnc1,1.03%
6,O=C(COc1ccc(Br)cc1)OCC(=O)c1ccc[nH]1,0.716%
7,O=C(CNC(=O)c1ccco1)NNC(=O)c1ccc(Br)cc1,2.58%
8,C[C@H]1CN([C@@H](C)CO)C(=O)Cc2cc(NC(=O)c3ccncc3)ccc2O[C@@H]1CN(C)C(=O)Nc1ccccc1,3.86%
9,CCCNC(=O)Nc1ccc2c(c1)C(=O)N(C)C[C@H](OC)[C@H](C)CN[C@@H](C)CO2,1.64%
10,C[C@@H]1CN([C@H](C)CO)S(=O)(=O)c2ccc(C#CCN(C)C)cc2O[C@@H]1CN(C)C(=O)C1CCCCC1,-0.634%
11,C[C@@H]1CN([C@@H](C)CO)C(=O)c2c(c3ccccc3n2C)-c2ccccc2CO[C@H]1CN(C)C(=O)N[C@H](C)c1ccccc1,-3.17%
12,OC[C@@H]1Nc2ccc(-c3cccc(F)c3)cc2[C@H]2[C@@H]1CCN2Cc1ccncc1,-3.81%
13,CC(C)CCC(C)NC(=O)c1ccc2nccnc2c1 (centres undefined),-0.116%
14,CC(C)CCNC(=O)c1[nH]c(C(F)(F)F)nc1-c1ccccc1,-5.32%
15,CNC(=O)C[C@H]1CC[C@H]2[C@H](COc3ccc(NC(=O)Nc4cccc(C)c4)cc3C(=O)N2C)O1,-0.336%
16,CC(C)CC#Cc1ccc2c(c1)O[C@H](CN(C)C(=O)CC1CC1)[C@@H](C)CN([C@@H](C)CO)S2(=O)=O,0.792%
17,CO[C@@H]1CN(C)C(=O)c2cc(NC(=O)C3CCC3)ccc2OC[C@H](C)N(Cc2nccs2)C[C@H]1C,0.477%
18,C[C@@H]1CN([C@H](C)CO)S(=O)(=O)c2ccc(C#Cc3ccccc3F)cc2O[C@@H]1CN(C)C(=O)c1ccc2c(c1)OCO2,-1.88%
19,COc1ccc(NC(=O)C2=NNC(=O)CC2)cc1S(=O)(=O)N1CCCCC1,25.4% (active)
20,COc1cccc(S(=O)(=O)N[C@@H]2C=C[C@H](CC(=O)NC3CCC3)O[C@H]2CO)c1,-3.06%
21,C[C@@H]1CN([C@@H](C)CO)C(=O)c2cc(C#CCN(C)C)cnc2O[C@@H]1CN(C)Cc1ccccn1,3.09%
22,C[C@H](CO)N1C[C@H](C)[C@@H](CN(C)Cc2ccc3c(c2)OCO3)Oc2c(NC(=O)C3CCOCC3)cccc2C1=O,-0.262%

row,SMILES,inhibition
1,C[C@@H]1CN([C@H](C)CO)S(=O)(=O)c2ccc(C#CCC3CCCC3)cc2O[C@H]1CN(C)Cc1ccc(C(=O)O)cc1,6.4%
2,Cc1noc(C)c1NC(=O)Nc1ccc2c(c1)C(=O)N([C@@H](C)CO)C[C@H](C)[C@H](CN(C)Cc1ccc(C(=O)O)cc1)OCCCC[C@@H](C)O2,0.986%
3,Cc1ccc(C2=C/C(=C\c3cccnc3)C(=O)O2)cc1,49.3% (active)
4,O=C(C[C@@H]1CC[C@H](NC(=O)C2CC2)[C@H](CO)O1)NCc1ccccc1Cl,-4.45%
5,CCOc1ccc(OCc2ccc(C(=O)N(C)c3ccccc3)o2)cc1,27.6% (active)
6,CCC(=O)N1C[C@@H](C)[C@H](OC)CN(C)C(=O)c2ccc(NC(=O)NC(C)C)cc2OC[C@H]1C,-4.33%
7,CO[C@@H]1CN(C)C(=O)c2ccc(NC(=O)c3ccc(F)cc3)cc2OC[C@H](C)N(C(=O)c2ccc(F)cc2)C[C@@H]1C,-1.94%
8,C[C@H]1CN([C@@H](C)CO)C(=O)c2cc(/C=C/c3ccccc3)cnc2O[C@@H]1CN(C)C(=O)NC1CCCCC1,4.19%
9,CCCc1cn(CC[C@@H]2CC[C@H](NS(=O)(=O)c3ccccc3Cl)[C@H](CO)O2)nn1,-0.55%
10,CC(C)(C)c1ccc(CN2C(=O)c3ccccc3S2(=O)=O)cc1,41.7% (active)
11,C[C@@H]1CCCCO[C@@H](CN(C)C(=O)Cc2ccccc2)[C@@H](C)CN([C@@H](C)CO)C(=O)c2cc(NC(=O)c3ccccc3)ccc2O1,-0.412%
12,CSCCC(NC(=O)c1ccccc1)C(=O)N1CCCCCCC1 (centres undefined),6.24%
13,O=C(NCC[C@@H]1CC[C@@H](NC(=O)Nc2cc(F)ccc2F)[C@H](CO)O1)Nc1ccc(Cl)cc1,0.614%
14,Cc1ccc(S(=O)(=O)NCCC(=O)NCc2ccc(Cl)cc2)cc1C,-81.7%
15,CS(=O)(=O)Nc1ccc2c(c1)[C@H]1C[C@@H](CC(=O)NCCc3ccccc3)O[C@@H](CO)[C@H]1O2,1.04%
16,COC(=O)C[C@@H]1C[C@H]2c3cc(NC(=O)CN(C)C)ccc3O[C@H]2[C@H](CO)O1,1.44%
17,O=C(N[C@H]1C=C[C@@H](CC(=O)N2CCN(c3ccccc3)CC2)O[C@@H]1CO)c1ccncc1,1.58%
18,CC(C)NC(=O)N1[C@@H]2CN(C(=O)Nc3ccc(F)cc3)c3ccccc3[C@@H]2[C@@H]1CO,2.48%
19,Cc1ccc(S(=O)(=O)NCC[C@H]2CC[C@H](NC(=O)c3ccccn3)[C@H](CO)O2)cc1,0.367%
20,CCC(=O)Nc1ccc2c(c1)C(=O)N(C)C[C@@H](OC)[C@@H](C)CN(Cc1ccccc1F)[C@H](C)CO2,2.28%
